Assay outcomes (PubChem BioAssay)
Rows were chosen to be rich in hits. Some 1.1% of all compounds tested hit in one or more screens of this group.
TcdB GH inh – TcdB glycohydrolase inhibitors, primary screen, biochemical, single point, plate reader | Toxin B (Clostridioides difficile), P18177 | AID 652162, 2013 | inhibition, % at 9.99 µM | hit rate 0.24% among 350,000 | TcdB glycohydrolase enzymatic assay; in the data active = inhibition above about 10%
PrP 5UTR inh – inhibition of PrP 5' UTR reporter expression; cell-based PrP 5' UTR mRNA reporter, plate reader; inhibition, % (concentration not given with the values); hit rate 0.35% among 340,000; AID 488862, 2010; in the data active = inhibition above about 52%; note: 0 = median of the neutral control wells
BioA inh – M. tuberculosis BioA enzyme inhibitors, primary screen, biochemical, plate reader, single point, HTS; 7,8-diaminopelargonic acid synthase BioA (Mycobacterium tuberculosis); purified M. tuberculosis BioA enzyme; inhibition, % at 9.99 µM; hit rate 0.096% among 360,000; AID 602481, 2012; in the data active = inhibition above about 40%
PfHsp40 yeast – rescue of yeast from PfHsp40 toxicity, primary screen, S. cerevisiae, ATP luminescence; S. cerevisiae expressing PfHsp40, growth rescue; growth rescue, % at 12.5 µM; hit rate 0.68% among 340,000; AID 504582, 2011; in the data active = growth rescue above about 28%, passing the limit was not always enough;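 note: yeast W303a lacking pdr1 and pdr3 grown in galactose medium; growth measured after three days at 30 °C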
FadD28 binding – inhibitors of FadD28 bisubstrate probe binding, primary screen, biochemical, fluorescence polarization, single point; Mycobacterium tuberculosis FadD28 fatty-acid-AMP ligase; inhibition, % at 12.5 µM; hit rate 0.22% among 360,000; in the data active = inhibition above about 8.5%, passing the limit was not always enough
An asterisk follows results filed as active; nt = no result given; ! = not confirmed by another sample.

SMILES	TcdB GH inh	PrP 5UTR inh	BioA inh	PfHsp40 yeast	FadD28 binding
S=c1nc(-c2ccc(Cl)cc2)[nH][nH]1	12*	-15	0	-1	-2
COc1ccc2c(c1)c1nnc(SC)nc1n2C	nt	-22	0	59*	-3
CCC(C)n1ncn(-c2ccc(N3CCN(c4ccc(OCC5COC(Cn6cncn6)(c6ccc(Cl)cc6Cl)O5)cc4)CC3)cc2)c1=O (centres undefined)	-1	14	-2	181*!	1
COc1ccc(-c2oc3c(OC)c(OC)c(OC)c(O)c3c(=O)c2OC)cc1OC	7	-6	0	71*	0
Cn1cc(/C=N\NC(=O)C2COc3ccccc3O2)c2ccccc21 (centres undefined)	2	nt	nt	nt	nt
O=C([C@H]1[C@H](CO)[C@H]2Cn3c(cccc3=O)[C@@H]1N2C(=O)c1ccccc1)N1CCCCC1	1	nt	1	nt	nt
O=C(NC[C@@H]1CC[C@@H]2[C@@H](CN2Cc2ccccc2F)O1)C1CCCCC1	-1	nt	nt	nt	nt
O=C(NCCC1=CCCCC1)c1c(O)nc2ccccn2c1=O	2	-23	0	0	-2
O=C(Cc1cccs1)NNC(=S)NCc1ccc(Cl)cc1	nt	-9	1	72*	-5
O=C(C1COc2ccccc2O1)N1CCN(c2ccccc2Cl)CC1 (centres undefined)	2	-28	nt	35*	0
O=C(Nc1ccc(OCc2ccccc2)cc1)c1cccnc1	nt	-42	8	7	-1
N#CCSc1nc(-c2ccccc2)cs1	nt	-30	3	36*	-3
COc1cc([N+](=O)[O-])ccc1NC(=O)Oc1ccc(NC(C)=O)cc1	10*	-40	2	0	-1
O=C(N/N=C/c1cn(-c2ccccc2)nc1-c1cc2ccccc2o1)c1ccncc1	nt	-184	-2	180*	-1
CC(O)c1nc2ccccc2n1C1CCCCC1 (centres undefined)	nt	-19	0	74*	2
CCN(CC)S(=O)(=O)c1cccc(C(=O)NCCc2ccccc2)c1	1	-58	-1	-2	0
Cc1ccc(Nc2c([N+](=O)[O-])ccc3c2=NC2(CCCCC2)N=3)cc1	nt	-33	1	59*	0
Cc1ccc(-c2nc(N)c3c(-c4ccc(C)cc4)nn(C(C)(C)C)c3n2)cc1	nt	-3	1	-1	3
Cc1ccccc1C(=O)NNC(=S)Nc1cccc(C(F)(F)F)c1	-9	-31	5	13	-3
CCN(CC(=O)Nc1cc(Cl)ccc1C)c1ncnc2sc(C)c(C)c12	1	-18	nt	33*	-20
O=C(Nc1ccccc1)c1ccccc1NS(=O)(=O)c1ccc(Cl)s1	nt	10	4	1	-1
Cc1ccc(N=c2oc3cc(O)ccc3cc2C(N)=O)cc1	nt	-20	1	33*	3
CC(C)Cn1c(N2CCN(C(=O)c3cccs3)CC2)nc2ccccc21	nt	-29	nt	-1	-1
CN1c2ccc(-c3ccc(F)cc3)cc2[C@H]2[C@H](CCN2C(=O)Nc2ccc(F)cc2)[C@H]1CO	nt	nt	2	nt	nt
O=C(Nc1nc(-c2ccccn2)cs1)c1ccco1	-5	-7	nt	43*	-6
SMILES	TcdB GH inh	PrP 5UTR inh	BioA inh	PfHsp40 yeast	FadD28 binding
CSC(=S)NN=C(C)c1cccc(C)n1	-1	11	nt	64*	0
CO[C@H]1CN(C)C(=O)c2ccc(NS(C)(=O)=O)cc2OC[C@@H](C)N(C(=O)C2CC2)C[C@@H]1C	-2	nt	-2	nt	nt
N#Cc1c(N2CCCC(O)C2)nc(N)c2c(N)nc3c(c12)CC(=O)N3C12CC3CC(CC(C3)C1)C2 (centres undefined)	nt	6	-4	0	25*
c1cnc2c(c1)ccc1cccnc12	2	2	-1	57*	-3
C/C(=C\CNc1ncnc2nc[nH]c12)CO	-5	-10	-1	0	-4
COc1ccc(-c2ccc3n2Cc2cnnn2-c2ccccc2-3)cc1	-1	-34	0	137*	-3
C[C@H](CO)N1C[C@H](C)[C@H](CN(C)S(=O)(=O)c2ccc(F)cc2)Oc2c(NC(=O)Nc3ccc(C(F)(F)F)cc3)cccc2C1=O	-1	nt	8	nt	nt
O=Cc1c(Cl)nc2ccccn12	1	-18	nt	-2	-3
Cc1ccc(S(=O)(=O)N[C@@H]2CC[C@H](CC(=O)NCc3ccncn3)O[C@@H]2CO)cc1	1	nt	-1	nt	nt
CN(C)CC(=O)N[C@H]1CC[C@@H](CCNC(=O)C2CCC2)O[C@@H]1CO	0	nt	0	nt	nt
COCC#Cc1cnc2c(c1)C(=O)N([C@@H](C)CO)C[C@@H](C)[C@H](CN(C)C(=O)c1ccc3c(c1)OCO3)O2	0	nt	2	nt	nt
O=C(CCS(=O)(=O)Cc1ccccc1)N1CCN(c2ccccc2)CC1	nt	-5	nt	0	0
O=C(CCn1c(=O)oc2ccccc21)Nc1cccc(Cl)c1	3	-36	1	1	-4
C=C(C)C1Cc2c(C)nn(-c3nc(C)cc(C)n3)c2C1 (centres undefined)	nt	-2	0	113*	0
O=C(NCC[C@H]1CC[C@@H](NC(=O)c2ccc3c(c2)OCO3)[C@@H](CO)O1)Nc1ccc(Cl)cc1	0	nt	3	nt	nt
COc1ccc(S(=O)(=O)NC2CC3CCC2C3)cc1Br (centres undefined)	1	-18	2	81*	-4
Cc1[nH]c(N=Nc2ccccc2)nc1N=Nc1ccccc1	0	-23	nt	80*	-2
C[C@@H]1CCCCO[C@@H](CN(C)Cc2ccc(C(F)(F)F)cc2)[C@@H](C)CN([C@@H](C)CO)C(=O)c2cc(NC(=O)CCCN(C)C)ccc2O1	1	nt	1	nt	nt
C=CCNC(=O)N1c2ccccc2Sc2ccccc21	1	-6	1	57*	0
NC(=Nc1nc(-c2ccccn2)cc2ccccc12)c1ccccn1	1	36	nt	163*	-2
O=C(Nc1nc2ccc(SC(F)F)cc2s1)c1ccc(NS(=O)(=O)c2ccc(F)c(F)c2)cc1	0	-61	1	-2	17*
